Only some compounds are listed: those with a hit (about 6.2% of all), similar ones and a draw of the others.
ATXN2 expr inh: reduces ATXN2 reporter expression in HEK-293 cells; HEK-293 ATXN2-luciferase reporter, luminescence, 24 h; Potency, µM (titrated, usually from 57 µM), actives largely listed as inhibitors; 360,000 tested, 0.72% active; AID 1745845; note: nearly all actives have a fitted effect of over 55% in size
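ATXN2-luciferase reporter cells (luciferase flanked by upstream and downstream ATXN2 gene portions) were treated 24 h at 37 °C with compounds at up to 57 uM. SteadyGlo luminescence gave expression; GF-AFC fluorescence gave viability.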
S2 tox: cell viability loss in ATXN counter-screen | S2 cells (HEK-293 line with an ATXN2-luciferase reporter) viability, CellTiter-Fluor protease fluorescence, 24 h | Potency, µM (series often up to 56.7 µM), actives largely listed as cytotoxic | 400,000 tested, 0.49% active | AID 651635; note: nearly all actives have a fitted effect of over 40% in size
HT1080NT lethal: kills 2HG-producing HT-1080-NT fibrosarcoma cells. HT-1080-NT fibrosarcoma viability, CellTiter-Glo ATP luminescence, 48 h. Potency, µM (titrated, usually from 46.1 µM), most hits filed as cytotoxic. 360,000 tested, 1.6% active;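 note: NT is the 2HG producing partner of a matched IDH1 knockdown line; nearly all actives have a fitted effect of over 55% in size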
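Toxicity toward the 2HG-producing NT line was scored as %Activity, normalised to DMSO and no-cell wells, from CellTiter-Glo luminescence after 48 hours' treatment.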
KB-3-1 tox: KB-3-1 parental cell cytotoxicity; KB-3-1 viability, CellTiter-Glo ATP luminescence, 72 h; Potency, µM (series often up to 46.1 µM), actives largely listed as cytotoxic; 400,000 tested, 1.4% active; AID 1347075; note: nearly all actives have a fitted effect of over 60% in size
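Cells are dispensed, compounds pinned in, plates held at 37 °C for 72 h, then CellTiter-Glo is added and luminescence read after 10 minutes. Cell line: parental KB-3-1 in phenol-red-free DMEM, 10% FBS.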
HT1080 IDH1KD tx: kills HT-1080 cells with IDH1 knockdown. Potency, µM (highest dose often 46.1 µM), hits mostly cytotoxic. 360,000 tested, 2% active. HT-1080 IDH1 knockdown viability, ATP luminescence, 48 h
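Using the IDH1-knockdown HT-1080 line run in the same batch and compound series as the NT line, viability after 48 h at 37 °C was determined by CellTiter-Glo luminescence and expressed as % activity.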
KB-V1 cytotox: kills drug-selected multidrug resistant KB-V1 cells; KB-V1 MDR cells viability, CellTiter-Glo, 72 h; Potency, µM (highest dose often 46.1 µM), most hits filed as cytotoxic; 400,000 tested, 3.4% active; note: nearly all actives have a fitted effect of over 60% in size
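qHTS viability screen in drug-selected KB-V1 MDR cells: 72 h compound treatment at 37 degrees C, ATP luminescence end point.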
A number is an active result; - = inactive; ? = inconclusive; . = no result given; ! = not confirmed by another sample; [ ] = remark or other dose. Calls come from the whole dose curve; as a rule, active = well fitted curve in the direction sought with a large enough effect; inconclusive = small, poorly fitted or top-dose-only effect, or another doubt; inactive = no such curve, though single readings can be large; an effect the other way counts as inactive or inconclusive.

SMILES	ATXN2 expr inh	S2 tox	HT1080NT lethal	KB-3-1 tox	HT1080 IDH1KD tx	KB-V1 cytotox
COc1ccc(NC(=O)CSc2nnc(-c3ccccn3)n2-c2ccccc2)cc1OC	-	-	-	-	-	15µM
O=C(c1cccc(N2C(=O)C3C4C=CC(C4)C3C2=O)c1)N1CCN(c2ccc(F)cc2)CC1 (centres undefined)	-	-	-	-	-	-
COc1ccc(S(=O)(=O)N2CCCCCC2)cc1N(C)S(=O)(=O)c1ccc(C)cc1	-	-	-	-	-	2.6µM
CCc1ccc(-c2nc(CSCC(=O)N3CCN(c4ccccn4)CC3)c(C)o2)cc1	?	?	-	?	?	18µM
O=C(Nc1nc2cc3c(cc2s1)OCCO3)c1cccc(N2C(=O)CCC2=O)c1	-	?	-	-	-	?
O=C(CSc1ncc2c(n1)-c1ccccc1N(Cc1ccc(F)cc1)S2(=O)=O)c1ccc(Cl)cc1	-	-	.	-	.	-
N#Cc1ccc(N2Cc3ccccc3C2=NC(=O)c2cccs2)cc1	-	?	-	-	-	18.4µM
O=C(N/N=C/c1cccs1)c1ccc2ccccc2c1	-	?	?	20.6µM	-	?
Cc1cccc(Cn2ccc(NC(=O)c3ccc4c(c3)OCO4)n2)c1	-	-	-	-	-	18µM
COc1ccc(OC)c(NC(=O)c2cc3c(=O)oc4ccccc4c3s2)c1	-	-	.	-	.	?
O=C(/C=C/c1ccco1)Nc1ccc2c(c1)OCO2	-	-	13µM	?	21µM	?
O=C(N/N=C/c1cc(Br)cs1)c1ccc2c(c1)OCCO2	-	-	2.91µM	?	11.6µM	?
Cc1cc(Br)ccc1NC(=O)CN1C(=O)C2C3CC(c4ccccc4)C(C3)C2C1=O (centres undefined)	?	-	-	-	-	21µM
COc1ccc2oc(=O)c(-c3nc(C)cs3)cc2c1	-	-	-[9.24 µM]	?	-	-
CCOc1ccc(NC(=O)CC2C(=O)N(c3ccc(OC)cc3)C(=O)N2CCc2cccs2)cc1 (centres undefined)	-	-	-	-	-	18µM
CC(C)N(C(=O)Cn1c(-c2ccccc2Cl)nc2ccccc21)c1ccccc1	-	-	-	-	-	10.3µM
COc1cc(C(=O)OCC(=O)Nc2sccc2C(N)=O)cc(OC)c1OC	?	?	?	16µM	7.3µM	?
CCN(CC)CCN1C(=O)/C(=C\c2ccc(Cl)c([N+](=O)[O-])c2)SC1=Nc1ccc(OC)cc1	32µM	.	2.6µM	?	3.3µM	-
Cc1cc(C)nc(N2CCCC(C(=O)Nc3ccc4c(c3)OCCO4)C2)n1 (centres undefined)	-	-	?	-	?	7.3µM
CC1(C)CCC(=O)N2CC[C@H]3C[C@H](OC(=O)Nc4ccccc4)C[C@@H]1[C@H]32	-	-	-	-	-	18.4µM!
CSc1n[nH]c(-c2sccc2OCc2ccc(C)cc2)n1	-	-	-	-	-	16µM
O=C(C1CC(c2ccc(F)cc2)=NO1)N1CCCc2ccccc21 (centres undefined)	-	?	-	-	-	-
Cn1c(=O)c2c(SCC(=O)N3CCc4ccccc43)nc(-c3cccc(F)c3)nc2n(C)c1=O	-	-	.	-	.	-
Cc1cc(C(=O)N2CCN(C/C=C/c3ccccc3)CC2)cs1	-	-	-	-	-	16µM
CCCc1cc(=O)oc2c3c(cc(OCC(=O)N[C@@H](C)C(=O)O)c12)OC(C)(C)CC3	-	-	-	-	-	-
SMILES	ATXN2 expr inh	S2 tox	HT1080NT lethal	KB-3-1 tox	HT1080 IDH1KD tx	KB-V1 cytotox
COc1cccc(-c2nnc3sc(-c4ccco4)nn23)c1	-	-	-	-	-	-
Nc1ncnc2c1ncn2[C@@H]1O[C@H](COP(=O)(O)O)[C@@H](O)[C@H]1O	-	-	?	-	?	?
CCc1nnc2n1N=C(c1ccc([N+](=O)[O-])cc1)CS2	-	-	-	-	-	-
CCOCc1cnc(C)nc1NCC(=O)c1c(C)[nH]c2cc(C)ccc12	-	-	?	16µM	-[9.24 µM]	-
COc1ccc(NC(=O)C2CCC(C(C)(C)C)CC2)cc1S(=O)(=O)N1CCOCC1 (centres undefined)	-	-	-	?	-	-
CN(C(=O)COC(=O)Cc1ccc(Cl)cc1)C1CCCCC1	-	-	-	-	-	-
CCCn1ccc2c(OCC(=O)NCc3ccccc3Cl)cccc2c1=O	-	?	.	-	.	-
COc1cc2oc(=O)cc(CN3CCCCCCC3)c2cc1Cl	-	-	-	-	-	-
COc1cc(Cl)c(C)cc1NC(=O)CSc1nnc(-c2ccccn2)n1Cc1ccco1	-	-	-	-	-	2.3µM
c1ccc(-c2c(-c3ccccc3)n(Cc3ccco3)c3ncnc(NCCCn4ccnc4)c23)cc1	?	.	18µM	?	18µM	?
CCNC(=O)Nc1ccc2ncc(Nc3ccc(C)cc3)nc2n1	-	.	.	.	.	.
CC(=O)c1ccc([N+](C)(C)C)cc1	.	.	.	-	.	-
O=C(CCl)Nc1ccc2c(c1)OCO2	-	.	9.2µM	15µM	18µM	?
CCN(CC)S(=O)(=O)c1cc(C(=O)Nc2ccncc2)ccc1Cl	-	-	-	21µM	-	16µM
Cc1ccc(C(NC(=O)Cc2cccs2)C(=O)Nc2ccc(C(C)C)cc2)cc1 (centres undefined)	-	-	.	-	.	-
Cc1ccccc1NC(=O)c1c(C)oc2ccc(O)c(CN3CCN(C)CC3)c12	-	-	.	-	.	-
CC(=O)c1ccc(N2CCN(C(=O)CS(=O)(=O)c3cccc4nsnc34)CC2)cc1	-	-	.	-	.	-
COc1ccc(C=CC(O)CCN2CCC3CCC(C3)C2)cc1 (centres undefined)	-	-	-	-	-	-
CCOc1ccc(NC(=O)Cn2c(=O)n(Cc3ccc4c(c3)OCO4)c(=O)c3ccc(C(=O)NC4CCCCC4)cc32)cc1	-	-	.	-	.	?
Cc1ccc(NC(=O)CC(=O)Nc2ccc(C)cc2C)c(C)c1	.	-	-	?	-	-
C[C@@H]1CN([C@H](C)CO)C(=O)CCCn2nncc2CO[C@H]1CN(C)Cc1cccc(C(F)(F)F)c1	-	-	-	-	-	-

Assay outcomes deposited in PubChem BioAssay by National Center for Advancing Translational Sciences (NCATS).
